The results in this text go back to the supplement of paper PMC6089552.

Molecules are shown by their SMILES. The whole screen tested about 3,200 compounds, of which about 300 (9.4%) showed activity. The full list was thinned out, with actives kept by preference. Unmarked numbers belong to inactive results.

The test has as its system A673/TR/shEF. The test is described as follows: cell viability (LOESS-normalised, relative to median of negative controls) (log2 ratio); higher = more viable cells (less compound effect), active = hit call of the paper (over 3 MAD below the median). The following applies: treatment time: 72 h. Put shortly: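 Viability of A673/TR/shEF Ewing sarcoma cells was determined by CellTiter-Glo luminescence. The cells, at 1,500 per well in 384-well plates, were grown with or without doxycycline from 24 h before compound addition to switch on EWS-FLI1 shRNA knockdown, then exposed for three days to library compounds at two or more concentrations or to DMSO controls. Signals were LOESS-corrected plate by plate, normalised to the negative-control median and log2-transformed.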

Setting [1] is: 0.25 µM, library screen: screen1, EWS-FLI1 expression: high (no doxycycline).
Setting [2] is: 0.25 µM, library screen: screen1, EWS-FLI1 expression: low (doxycycline-induced shRNA knockdown).
[3] abbreviates: 2.5 µM, library screen: screen1, EWS-FLI1 expression: high (no doxycycline).
[4] abbreviates: 2.5 µM, library screen: screen1, EWS-FLI1 expression: low (doxycycline-induced shRNA knockdown).
Setting [5] is: 0.103 µM, library screen: screen3, EWS-FLI1 expression: high (no doxycycline).
[6] abbreviates: 0.103 µM, library screen: screen3, EWS-FLI1 expression: low (doxycycline-induced shRNA knockdown).
Where [7] appears, read: 0.25 µM, library screen: screen2, EWS-FLI1 expression: high (no doxycycline).
Setting [8] is: 0.25 µM, library screen: screen2, EWS-FLI1 expression: low (doxycycline-induced shRNA knockdown).
Where [9] appears, read: 0.308 µM, library screen: screen3, EWS-FLI1 expression: high (no doxycycline).
The mark [10] stands for this setting: 0.308 µM, library screen: screen3, EWS-FLI1 expression: low (doxycycline-induced shRNA knockdown).
The mark [11] stands for this setting: 0.926 µM, library screen: screen3, EWS-FLI1 expression: high (no doxycycline).
Setting [12] is: 0.926 µM, library screen: screen3, EWS-FLI1 expression: low (doxycycline-induced shRNA knockdown).
The mark [13] stands for this setting: 2.5 µM, library screen: screen2, EWS-FLI1 expression: high (no doxycycline).
[14] abbreviates: 2.5 µM, library screen: screen2, EWS-FLI1 expression: low (doxycycline-induced shRNA knockdown).
The mark [15] stands for this setting: 2.8 µM, library screen: screen3, EWS-FLI1 expression: high (no doxycycline).
The mark [16] stands for this setting: 2.8 µM, library screen: screen3, EWS-FLI1 expression: low (doxycycline-induced shRNA knockdown).
Where [17] appears, read: 8.3 µM, library screen: screen3, EWS-FLI1 expression: high (no doxycycline).
[18] abbreviates: 8.3 µM, library screen: screen3, EWS-FLI1 expression: low (doxycycline-induced shRNA knockdown).
The mark [19] stands for this setting: 25 µM, library screen: screen3, EWS-FLI1 expression: high (no doxycycline).
The mark [20] stands for this setting: 25 µM, library screen: screen3, EWS-FLI1 expression: low (doxycycline-induced shRNA knockdown).

Consider `COc1cccc(CN2CCN(Cc3c[nH]c4ccccc34)CC2)c1`, for which the “cell viability (log2)” value runs as follows: under setting [1], 0.11; under setting [2], 0.105; under setting [3], 0.138; under setting [4], 0.0572.

As to `CNC[C@H](O)c1ccc(O)c(O)c1`, the “cell viability (log2)” value under setting [5] was 0.00528; the “cell viability (log2)” value under setting [6] was 0.0495; the “cell viability (log2)” value under setting [1] was 0.106; the “cell viability (log2)” value under setting [2] was 0.0509; the “cell viability (log2)” value under setting [7] is 0.169; the “cell viability (log2)” value under setting [8] is 0.0474. Further, the “cell viability (log2)” value reads like this: under setting [9], 0.079; under setting [10], 0.091; under setting [11], 0.0631; under setting [12], 0.0893; under setting [3], 0.183; under setting [4], 0.209. Also, the “cell viability (log2)” value is 0.122 under setting [13]; 0.099 under setting [14]; 0.0488 under setting [15]; 0.0524 under setting [16]; -0.00361 under setting [17]; 0.0638 under setting [18]. Also, the “cell viability (log2)” value by setting is: under setting [19], 0.098; under setting [20], 0.00995.

As for `NC[C@H](O)c1ccc(O)c(O)c1`, the “cell viability (log2)” value under setting [1] was 0.152; the “cell viability (log2)” value under setting [2] was -0.0124; the “cell viability (log2)” value under setting [7] is 0.069; the “cell viability (log2)” value under setting [8] is 0.102; the “cell viability (log2)” value under setting [3] was 0.127; the “cell viability (log2)” value under setting [4] is 0.154. Further, the “cell viability (log2)” value runs as follows: under setting [13], 0.0755; under setting [14], 0.101.

For `NCC(O)c1ccc(O)c(O)c1` (stereo unspecified), the “cell viability (log2)” value reads like this: under setting [7], -0.177 (active); under setting [8], 0.0558; under setting [13], 0.0351; under setting [14], -0.00208.

Consider `CS(=O)(=O)CCCCN=C=S`, for which the “cell viability (log2)” value under setting [1] is 0.17, the “cell viability (log2)” value under setting [2] is 0.115, the “cell viability (log2)” value under setting [3] is 0.227 and the “cell viability (log2)” value under setting [4] was 0.0923.

As for `NS(O)(O)Cc1noc2ccccc12`, the “cell viability (log2)” value is 0.153 under setting [7], 0.0786 under setting [8], 0.183 under setting [13] and 0.124 under setting [14].

For the molecule `O=C(c1cc(-c2ccccc2)nc2ccccc12)N1CCCC1`, the “cell viability (log2)” value was 0.0657 under setting [1], 0.0915 under setting [2], 0.129 under setting [3] and -0.0754 under setting [4].

Take `O=C(c1cc(-c2ccccc2)nc2ccccc12)N1CCN(c2ccccc2)CC1`: the “cell viability (log2)” value under setting [1] is 0.112, the “cell viability (log2)” value under setting [2] was 0.0402, the “cell viability (log2)” value under setting [3] is 0.113 and the “cell viability (log2)” value under setting [4] is 0.188.

Take `CC1CN(C(=O)c2cc(-c3ccccc3)nc3ccccc23)CC(C)O1` (stereo unspecified): the “cell viability (log2)” value is -2.9 (active) under setting [1], -2.55 (active) under setting [2], 0.0982 under setting [3] and 0.0382 under setting [4].

Consider `Cc1cccc(C)c1OCC(N)C(C)C` (stereo unspecified), for which the “cell viability (log2)” value was 0.0355 under setting [7], -0.033 under setting [8], 0.0196 under setting [13] and 0.00962 under setting [14].

Regarding `COc1cccc2c1CCC1CC(=O)CC[C@]21C` (stereo partly specified), the “cell viability (log2)” value under setting [1] was 0.0982, the “cell viability (log2)” value under setting [2] is 0.0827, the “cell viability (log2)” value under setting [3] is 0.058 and the “cell viability (log2)” value under setting [4] was 0.11.

As for `OC[C@@H](O)[C@@H](O)C(O)[C@H](O)[C@@H](O)CO` (stereo partly specified), the “cell viability (log2)” value is 0.0348 under setting [1], 0.0046 under setting [2], 0.138 under setting [3] and 0.018 under setting [4].

For the molecule `C=CCc1ccccc1OCC(O)CNC(C)C` (stereo unspecified), the “cell viability (log2)” value by setting is: under setting [1], 0.0845; under setting [2], 0.135; under setting [7], -0.203 (active); under setting [8], 0.0871; under setting [3], 0.0928; under setting [4], 0.0547. Further, the “cell viability (log2)” value runs as follows: under setting [13], 0.0869; under setting [14], 0.156.

For `CC(C)NCC(O)COc1cccc2ccccc12` (stereo unspecified), the “cell viability (log2)” value runs as follows: under setting [1], 0.149; under setting [2], 0.0263; under setting [7], 0.19; under setting [8], 0.128; under setting [3], 0.146; under setting [4], -0.0491. Besides, the “cell viability (log2)” value is 0.0197 under setting [13] and 0.0681 under setting [14].

On to `CC(C)NC[C@H](O)COc1cccc2ccccc12`, for which the “cell viability (log2)” value reads like this: under setting [7], 0.141; under setting [8], 0.0581; under setting [13], 0.131; under setting [14], 0.11.

Regarding `CN1[C@@H]2CC[C@@H]1CC(OC(c1ccccc1)c1ccccc1)C2` (stereo partly specified), the “cell viability (log2)” value under setting [1] was 0.132; the “cell viability (log2)” value under setting [2] was 0.107; the “cell viability (log2)” value under setting [7] is 0.135; the “cell viability (log2)” value under setting [8] was 0.0858; the “cell viability (log2)” value under setting [3] is 0.0835; the “cell viability (log2)” value under setting [4] was 0.0797. Besides, the “cell viability (log2)” value runs as follows: under setting [13], 0.114; under setting [14], 0.0926.

`O=C(Cc1ccccc1)NO`: the “cell viability (log2)” value was 0.111 under setting [1], 0.0668 under setting [2], 0.126 under setting [3] and 0.0445 under setting [4].

With `O=C(Nc1ccccc1)Nc1ccccc1`, the “cell viability (log2)” value under setting [1] is -0.0389, the “cell viability (log2)” value under setting [2] is 0.0106, the “cell viability (log2)” value under setting [3] was 0.0741 and the “cell viability (log2)” value under setting [4] was -0.00546.

Turning to `O=C(CCCCCCC(=O)Nc1ccccc1)NO`, the “cell viability (log2)” value was 0.0138 under setting [5]; 0.0808 under setting [6]; 0.16 under setting [7]; 0.101 under setting [8]; 0.0409 under setting [9]; 0.115 under setting [10]. The “cell viability (log2)” value is, setting by setting: under setting [11], 0.0465; under setting [12], 0.156; under setting [13], 0.0836; under setting [14], 0.0743; under setting [15], -0.083; under setting [16], -0.944. The “cell viability (log2)” value reads like this: under setting [17], -1.12 (active); under setting [18], -0.391 (active); under setting [19], -2.67 (active); under setting [20], -1.56 (active).

As to `Cc1c2oc3c(C)ccc(C(=O)NC4C(=O)NC(C(C)C)C(=O)N5CCCC5C(=O)N(C)CC(=O)N(C)C(C(C)C)C(=O)OC4C)c3nc-2c(C(=O)NC2C(=O)NC(C(C)C)C(=O)N3CCCC3C(=O)N(C)CC(=O)N(C)C(C(C)C)C(=O)OC2C)c(N)c1=O` (stereo unspecified), the “cell viability (log2)” value was -4.25 (active) under setting [1], -4.25 (active) under setting [2], -4.23 (active) under setting [3] and -4.26 (active) under setting [4].

On to `COc1ccc(OC)c(CN2CCN(Cc3ccc([N+](=O)[O-])cc3)CC2)c1`, for which the “cell viability (log2)” value is 0.0199 under setting [1], 0.014 under setting [2], -0.0107 under setting [3] and 0.0533 under setting [4].

In the case of `O=C(O)c1cc2cc(F)ccc2[nH]1`, the “cell viability (log2)” value is 0.0776 under setting [1]; -0.00933 under setting [2]; -0.173 (active) under setting [7]; 0.0925 under setting [8]; 0.156 under setting [3]; 0.00267 under setting [4]. Further, the “cell viability (log2)” value runs as follows: under setting [13], 0.154; under setting [14], 0.0908.
